From PubChem BioAssay (NCATS)
Several values for one entry are separate records, joined by “and”; a condition that tells them apart may be missing. Equal values may be shown once. Inconclusive results are not listed. Activity calls are given as the source filed them. Unless noted, the call rests on the fitted dose curve; in most records, active means well fitted curve in the direction sought with a large enough effect; inconclusive means small, poorly fitted or top-dose-only effect, or another doubt; inactive means no such curve, though single readings can be large; an effect the other way counts as inactive or inconclusive.

Assays:
[1] = Cell Viability - HepG2 (AID 433; calls by dose curve;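 further: potency means the concentration at half of the fitted maximal effect; potency for ATP loss meaning cytotoxicity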); details: qHTS
Outline: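 Cytotoxicity is scored as loss of intracellular ATP in HepG2 cells exposed to compounds for 40 h. Concentration-response curves, normalized to DMSO and 100 uM tamoxifen, give AC50 values.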

[2] = Cell Viability - NIH 3T3 (AID 541); details: NIH 3T3 cell viability, qHTS; activity change, negative = cytotoxicity: at 92.2 µM (top of the series);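 further: plate controls were DMSO alone for no effect and tamoxifen positive control for full effect; nearly all actives have a fitted effect of over 25% in size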
Outline: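 Mouse NIH 3T3 fibroblasts, 1000 cells/well, rested 5 hr at 37 °C, then exposed to compound for 40 hr at 37 °C in complete medium. Viability read as intracellular ATP by CellTiter-Glo luminescence; AC50 from Hill-equation fits of concentration-response data.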

[3] = Cell Viability - Mesenchymal (AID 546);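 further: cells exposed to compound for 40 hours before reading; 0% = DMSO only and -100% = 100 µM tamoxifen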
Outline: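 Human kidney mesenchymal cells from normal renal glomeruli, 1000 cells/well, rested 5 hr at 37 °C, then treated 40 hr at 37 °C in complete medium. Cellular ATP read by CellTiter-Glo luminescence; AC50 from Hill-equation fits.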

[4] = Cellular Toxicity (caspase-3) HepG2 (AID 654);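 further: cells exposed to compound for 16 hours before reading; 0% = DMSO alone and 100% = caspase signal from 100 µM tamoxifen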
Outline: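 HepG2 cells (1500/well) were treated 16 h at 37 °C in complete medium, then caspase 3/7 activity was read by Caspase-Glo luminescence. Data were normalized to DMSO and 100 uM tamoxifen; AC50 came from Hill-equation fits of qHTS concentration-response.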

[5] = Cellular Toxicity (caspase-3) HUV-EC-C (AID 656);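 further: 0% = DMSO basal and 100% = 100 µM tamoxifen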
Outline: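 Read-out: luminescence proportional to caspase 3/7 activity, measured 20 min after adding Caspase-Glo 3/7 reagent. Cells (HUV-EC-C) had received compound for 16 hr at 37°C. Increases relative to DMSO and 100 uM tamoxifen gave concentration-response AC50 values.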

[6] = Cellular Toxicity (caspase-3) SHSY5Y (AID 657)
Outline: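 Cells plated and incubated 5 h at 37 °C, dosed over a concentration range, incubated 16 h, then given Caspase-Glo 3/7 reagent for 1 h at room temperature before luminescence reading. Staurosporine (10 uM) defined full stimulation.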

[7] = Cellular Toxicity (caspase-3) BJ (AID 658)
Outline: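 BJ human foreskin fibroblasts, 1000 cells/well, treated 16 hours at 37 °C in complete medium; caspase 3/7 activity by Caspase-Glo luminescence after 1 hr at room temperature. Normalized to DMSO and 10 uM staurosporine; AC50 from Hill fits.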

[8] = Cellular Toxicity (caspase-3) MRC-5 (AID 659)
Outline: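 MRC-5 human normal lung fibroblasts, 1500 cells/well, treated 16 h at 37 °C in complete medium. Caspase 3/7 measured by Caspase-Glo luminescence after 1 h at room temperature. Normalized to DMSO and 10 uM staurosporine; AC50 from Hill fit.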

[9] = Cellular Toxicity (caspase-3) SK-N-SH (AID 661)
Outline: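 Human SK-N-SH neuroblastoma cells, 1500/well, were exposed to compounds for 16 hours at 37 °C. Caspase-Glo 3/7 luminescence was normalized to DMSO (basal) and 10 uM staurosporine (100%), and AC50 came from a Hill fit.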

[10] = Cellular Toxicity (caspase-3) H-4-II-E (AID 663);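 further: cells exposed to compound for 16 hr before readout; 0% = DMSO basal and 100% = 100 µM tamoxifen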
Outline: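 Rat hepatoma H-4-II-E cells (1500/well) plated 5 hr, then exposed to compound titrations for 16 hr at 37 °C. Caspase-Glo 3/7 luminescence read after 20 min at RT; data normalized to DMSO and 100 uM tamoxifen, AC50 from Hill fits.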

[11] = Cellular Toxicity (caspase-3) N2a (AID 665); details: N2a cells, luminescence, normalized: DMSO 0%, 10 µM staurosporine 100%; at 92.2 µM (top of the series);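 further: compound exposure lasted 16 h at 37 °C before readout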
Outline: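 Mouse N2a neuroblastoma cells, 1500 per well, treated 16 h at 37 °C in complete medium; caspase-3/7 activity by Caspase-Glo luminescence after 1 h. Normalized to DMSO and 10 uM staurosporine; AC50 from Hill fits.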

[12] = Cellular Toxicity (caspase-3) NIH 3T3 (AID 666);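 further: caspase signal read after 16 h compound exposure; 0% = DMSO basal and 100% = 100 µM tamoxifen stimulation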
Outline: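 Mouse NIH 3T3 fibroblasts (1000/well) treated 16 h at 37 C; caspase-3/7 activity measured by Caspase-Glo 3/7 luminescence after 20 min. Normalized to DMSO and 100 uM tamoxifen; AC50 from Hill fits.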

[13] = Confirmation and Secondary Assay for Modulators of Hemoglobin Beta Chain Splicing at IVS2 705 locus (AID 930);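 further: HeLa cells stably expressing the EGFP-705 splicing reporter; % of control where 0% means no effect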
Outline: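 Restored EGFP fluorescence after 2-day compound exposure reports splicing correction in IVS2-705 EGFP reporter HeLa cells; positive control was 500 nM splice-blocking PNA oligo. Signal measured as well total peak GFP intensity (488 nm excitation).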

[14] = MultiTox-Fluor Cytotoxicity Assay - LYMP1-002 - Live Cells (AID 955); further: on the % scale 0 is the no-effect control and ±100 the full control effect
Outline: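 Human lymphoblastoid LYMP1-002 cells, 2500/well, treated 16 h at 37 C in complete medium. Live-cell protease activity via GF-AFC fluorescence (Ex/Em 405/510) after 60 min reagent incubation; AC50 from Hill fits.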

[15] = Cell Viability - LYMP2-025 (AID 976); further: potency means the concentration at half of the fitted maximal effect;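 on activity change, negative = cytotoxicity: plate controls were DMSO only for no effect and tetraoctylammonium bromide control for full effect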
Outline: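 Human lymphoblastoid LYMP2-025 cells, 2500/well, exposed 24 h at 37 C in complete medium in 1536-well qHTS. Viability as cellular ATP by CellTiter-Glo luminescence; AC50 from Hill fits of concentration-response data.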

[16] = qHTS assay for small molecule agonists of the antioxidant response element (ARE) signaling pathway measured by Nrf2-dependant transcriptional activity - cell viability counter screen (AID 720653; active means well fitted curve in the direction sought with a large enough effect in the repeat runs; an effect the other way counts as inactive or inconclusive; further: on the % scale 0 is the no-effect control and ±100 the full control effect); details: ARE-bla HepG2 viability, CellTiter-Glo ATP luminescence, 16 h; hits give low values
Outline: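 ARE-bla HepG2 cells treated with compounds for 16 h at 37C; this counter screen measures viability as intracellular ATP by CellTiter-Glo luminescence after 30 min at room temperature.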

[17] = qHTS assay for cell viability of HEK293 cells (AID 743288); details: ATP luminescence (CellTiter-Glo), 18 h; max response: hits give low values; further: on the % scale 0 is the no-effect control and ±100 the full control effect; nearly all actives have a fitted effect of over 50% in size
Outline: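 The Tox21 protocol used parental HEK293 cells treated for 18 h at 37 C with compounds delivered by pintool; ATP-coupled luminescence after 30 min at room temperature gave viability.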

[18] = target: Cytochrome P450 2C19 (Homo sapiens) (UniProt P33261); assay: qHTS Assay for Inhibitors and Substrates of Cytochrome P450 2C19 (AID 899); further: nearly all actives have a fitted effect of over 60% in size; further: potency means the concentration at half of the fitted maximal effect
Cytochrome P450 2C19 (Homo sapiens), sequence (P33261 whole entry, looked up): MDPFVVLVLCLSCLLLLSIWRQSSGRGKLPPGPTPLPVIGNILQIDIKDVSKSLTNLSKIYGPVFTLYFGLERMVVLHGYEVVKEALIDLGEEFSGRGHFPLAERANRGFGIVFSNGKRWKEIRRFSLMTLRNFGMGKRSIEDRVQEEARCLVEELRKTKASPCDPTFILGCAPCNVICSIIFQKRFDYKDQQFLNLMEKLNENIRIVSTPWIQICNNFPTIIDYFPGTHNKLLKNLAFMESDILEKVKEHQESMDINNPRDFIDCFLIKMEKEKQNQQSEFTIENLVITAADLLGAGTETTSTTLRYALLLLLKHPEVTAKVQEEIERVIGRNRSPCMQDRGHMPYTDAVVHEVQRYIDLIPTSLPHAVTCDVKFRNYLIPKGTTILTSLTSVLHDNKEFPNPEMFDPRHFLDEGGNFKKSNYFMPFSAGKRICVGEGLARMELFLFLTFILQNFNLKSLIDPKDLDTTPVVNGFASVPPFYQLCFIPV
Outline: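 Luminescent read-out of luciferin formed from Luciferin-H EGE (10uM, equal to KM). Enzyme 5nM in 50mM KPO4; compound added, 10 min at 37C, then NADPH regenerating system for 60 min at 37C. Full inhibition defined by 57uM ketoconazole.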

ICS = assay: qHTS profiling for inhibitors of Plasmodium falciparum proliferation (AID 504749); further: nearly all actives have a fitted effect of over 60% in size; further: potency means the concentration at half of the fitted maximal effect; details: P. falciparum in erythrocytes, SYBR Green DNA, 72 h; series mostly up to 28.7 µM
Outline: (§1)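 P. falciparum-infected erythrocytes (0.3% parasitemia, 2.5% hematocrit) incubated with compound 72 h at 37 C, 5% CO2. Parasite DNA detected by SYBR Green after lysis, overnight at room temperature; normalised to 0.29 uM artemisinin and DMSO.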

W2 = assay: as above; details: P. falciparum in erythrocytes, SYBR Green DNA, 72 h; series mostly up to 12.8 µM
Outline: as §1

CCNc1nc(Cl)nc(NC(C)C)n1
inactive: Potency [1] > 92 µM | activity change, negative = cytotoxicity [2] -18.4% | outcome [3] | outcome [4] | outcome [5] | outcome [6] | outcome [7] | outcome [8] | outcome [9] | outcome [10] | caspase-3 activation [11] -0.492% | outcome [12] | Potency [13] | outcome [14] | Potency [15] | max response [16] 5.56% and -9% | max response [17] 2.61% and -2.5%

ClC1=C(Cl)C2(Cl)C3C(Cl)C=CC3C1(Cl)C2(Cl)Cl (configuration not stated)
inactive: Potency [1] > 92 µM | outcome [3] | outcome [4] | outcome [5] | outcome [6] | outcome [7] | outcome [8] | outcome [9] | outcome [10] | caspase-3 activation [11] -3.13% | outcome [12] | Potency [13] | outcome [14] | Potency [15] | max response [16] -10.5% | max response [17] -13.7%

COP(=S)(OC)Oc1ccc([N+](=O)[O-])cc1
inactive: Potency [1] > 92 µM | activity change, negative = cytotoxicity [2] -18.8% | outcome [3] | outcome [4] | outcome [5] | outcome [6] | outcome [7] | outcome [8] | outcome [9] | outcome [10] | caspase-3 activation [11] -2.62% | outcome [12] | Potency [13] | outcome [14] | Potency [15] | max response [16] 0.527% and -8.08% | max response [17] -1.38% and -0.0798%

C=CCc1ccc(OC)cc1
inactive: Potency [1] > 92 µM | activity change, negative = cytotoxicity [2] 3.06% | outcome [3] | outcome [4] | outcome [5] | outcome [6] | outcome [7] | outcome [8] | outcome [9] | outcome [10] | caspase-3 activation [11] 0.258% | outcome [12] | outcome [14] | Potency [15] | max response [16] 2.85% | max response [17] 2.04%

O=S1OCC2C(CO1)C1(Cl)C(Cl)=C(Cl)C2(Cl)C1(Cl)Cl (configuration not stated)
inactive: Potency [1] > 92 µM | activity change, negative = cytotoxicity [2] -20.5% | outcome [3] | outcome [4] | outcome [5] | outcome [7] | outcome [8] | outcome [10] | caspase-3 activation [11] 12.4% | outcome [12] | Potency [13] | outcome [14] | Potency [15] | max response [16] 13.3% | max response [17] -13.5%

O=C(c1ccco1)N1CCC[C@@]2(CCN(Cc3ccncc3)C2)C1
active: Potency [18] 2.51 µM

COC(=O)NC(=S)Nc1ccccc1NC(=S)NC(=O)OC
inactive: Potency [1] > 92 µM | activity change, negative = cytotoxicity [2] -30% | outcome [3] | outcome [4] | outcome [5] | outcome [6] | outcome [7] | outcome [8] | outcome [9] | outcome [10] | caspase-3 activation [11] 0.433% | outcome [12] | Potency [13] | outcome [14] | Potency [15] | max response [16] -1.18% and 2.94% | max response [17] 1.27% and -9.9%

c1ccc(N=Nc2ccccc2)cc1
inactive: Potency [1] > 92 µM | activity change, negative = cytotoxicity [2] -2.38% | outcome [3] | outcome [4] | outcome [5] | outcome [6] | outcome [7] | outcome [8] | outcome [9] | outcome [10] | caspase-3 activation [11] -2.4% | outcome [12] | Potency [13] | outcome [14] | Potency [15] | max response [16] -6.06% and -16.5% | max response [17] 1.24% and -11.6%

ClC1=C(Cl)C2(Cl)C3C4CC(C5OC45)C3C1(Cl)C2(Cl)Cl (configuration not stated)
active: Potency [15] 50.1 µM
inactive: Potency [1] > 92 µM | activity change, negative = cytotoxicity [2] -20.8% | outcome [4] | outcome [5] | outcome [6] | outcome [7] | outcome [8] | outcome [9] | outcome [10] | caspase-3 activation [11] -1.24% | outcome [12] | Potency [13] | max response [16] -3.29% | max response [17] -18.3%

C[C@@]12CC[C@H]3[C@@H](CC[C@@H]4C[C@H]5S[C@H]5C[C@]43C)[C@H]1CC[C@H]2O
active: Potency [18] 0.0631 µM

C[C@H](N)[C@@H](O)c1ccccc1
inactive: Potency (ICS) | Potency (W2)

CC(=O)O[C@H]1CC[C@@]2(C)C(=CC[C@@H]3[C@H]2CC[C@]2(C)C(=O)CC[C@H]32)C1
inactive: Potency (ICS) | Potency (W2)

C[C@H]1CN(C2CCC(C#N)(c3ccc(F)cc3)CC2)CC[C@@]1(C(=O)O)c1ccccc1 (some centres not stated)
inactive: Potency (ICS) | Potency (W2)

CC[C@@]1(c2ccc(N)cc2)CCC(=O)NC1=O
inactive: Potency (ICS)

COc1ccc2c(c1OC)CN1CCc3cc4c(cc3[C@H]1C2)OCO4
active: Potency [18] 1.26 µM | Potency (W2) 2.28 µM

C[N+]1(C)[C@@H]2CC[C@H]1CC(OC(=O)[C@@H](CO)c1ccccc1)C2 (some centres not stated)
inactive: Potency (ICS) | Potency (W2)

CC1=C2[C@@H]3OC(=O)[C@@H](C)[C@@H]3CC[C@]2(C)C=CC1=O
inactive: Potency (ICS) | Potency (W2)

C[C@@]12CCC(=O)C=C1C=C[C@H]1[C@H]3CC[C@](O)(CCC(=O)O)[C@]3(C)CC[C@@H]12
active: Potency (ICS) 3.55 µM | Potency (W2) 5.73 µM

Cc1nc2cnc(N3CCNCC3)nc2n(C)c1=O
inactive: Potency [18]

CNC[C@H](O)c1ccc(O)cc1
inactive: Potency [18] | Potency (ICS) | Potency (W2)

COc1ccc2c(c1OC)C(=O)O[C@H]2[C@H]1c2cc3c(cc2CCN1C)OCO3
active: Potency [18] 1.26 µM and 79.4 nM
